# From PubChem BioAssay AID1159580 (chemical genetic matrix, 2015)
# About 2,000 (36%) of roughly 5,500 compounds were called active. About 18% were inconclusive and are not listed. The list shows a part of the results. Unmarked numbers belong to inactive results. No stated cut-off is given here; in the data, active means normalized growth mostly below about 0.91 (no sharp cut-off); inconclusive means no clear call, values can overlap the other calls; inactive means mostly above about 0.92.
# Assay: chemical genetic growth profiling, strain panel (AID 1159580);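 further: tested at 20 µM; growth read once vehicle control cultures reached saturation at 30 °C; 1 = growth at the plate median or of vehicle wells; lower values mean less growth of the strain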
# Details: growth OD
# [1] = S. cerevisiae deletion strains, locus YHR030C, strain SLT2, active compounds read low
# [2] = S. cerevisiae deletion strains, locus YJL095W, strain BCK1, active compounds read low
compound,measurement,setting,value
COc1cc(O)c2c(=O)cc(-c3ccc(O)cc3)oc2c1,normalized growth,"S. cerevisiae deletion strains, locus YBR021W, strain FUR4, active compounds read low",1.02
same,normalized growth,"S. cerevisiae deletion strains, locus YBR229C, strain ROT2, active compounds read low",1
same,normalized growth,"S. cerevisiae deletion strains, locus YCL029C, strain bik1, active compounds read low",1
same,normalized growth,"S. cerevisiae deletion strains, locus YDL035C, strain GPR1, active compounds read low",1
same,normalized growth,"S. cerevisiae deletion strains, locus YDL074C, strain BRE1, active compounds read low",1.01
same,normalized growth,"S. cerevisiae deletion strains, locus YDL101C, strain DUN1, active compounds read low",1.02
same,normalized growth,"S. cerevisiae deletion strains, locus YDL185W, strain tfp1, active compounds read low",1.02
same,normalized growth,"S. cerevisiae deletion strains, locus YDL192W, strain arf1, active compounds read low",1.05
same,normalized growth,"S. cerevisiae deletion strains, locus YDR101C, strain arx1, active compounds read low",1.03
same,normalized growth,"S. cerevisiae deletion strains, locus YDR162C, strain NBP2, active compounds read low",1.06
same,normalized growth,"S. cerevisiae deletion strains, locus YDR318W, strain mcm21, active compounds read low",1.02
same,normalized growth,"S. cerevisiae deletion strains, locus YDR388W, active compounds read low",0.994
same,normalized growth,"S. cerevisiae deletion strains, locus YDR502C, strain sam2, active compounds read low",1
same,normalized growth,"S. cerevisiae deletion strains, locus YEL061C, strain CIN8, active compounds read low",1
same,normalized growth,"S. cerevisiae deletion strains, locus YER110C, active compounds read low",1.02
same,normalized growth,"S. cerevisiae deletion strains, locus YER155C, strain BEM2, active compounds read low",1.04
same,normalized growth,"S. cerevisiae deletion strains, locus YER167W, strain BCK2, active compounds read low",1.02
same,normalized growth,"S. cerevisiae deletion strains, locus YGL078C, strain dbp3, active compounds read low",1.03
same,normalized growth,"S. cerevisiae deletion strains, locus YGL086W, strain mad1, active compounds read low",1
same,normalized growth,"S. cerevisiae deletion strains, locus YGL248W, strain PDE1, active compounds read low",1.02
same,normalized growth,"S. cerevisiae deletion strains, locus YGR135W, strain pre9, active compounds read low",1.04
same,normalized growth,"S. cerevisiae deletion strains, locus YGR252W, strain gcn5, active compounds read low",0.949
same,normalized growth,[1],1.01
same,normalized growth,"S. cerevisiae deletion strains, locus YHR079C, strain IRE1 (second series), active compounds read low",1.01
same,normalized growth,"S. cerevisiae deletion strains, locus YHR094C, strain hxt1, active compounds read low",0.996
same,normalized growth,"S. cerevisiae deletion strains, locus YHR129C, strain ARP1, active compounds read low",1.01
same,normalized growth,"S. cerevisiae deletion strains, locus YHR200W, strain rpn10, active compounds read low",1.07
same,normalized growth,"S. cerevisiae deletion strains, locus YIL066C, strain RNR3, active compounds read low",1.02
same,normalized growth,"S. cerevisiae deletion strains, locus YIL073C, strain SPO22, active compounds read low",1.02
same,normalized growth,"S. cerevisiae deletion strains, locus YIL125W, strain kgd1, active compounds read low",1.02
same,normalized growth,"S. cerevisiae deletion strains, locus YIR030C, strain dcg1, active compounds read low",1.08 [resistant] (active)
same,normalized growth,[2],1.05
same,normalized growth,"S. cerevisiae deletion strains, locus YJL134W, strain LCB3, active compounds read low",0.997
same,normalized growth,"S. cerevisiae deletion strains, locus YJL168C, strain set2, active compounds read low",1
same,normalized growth,"S. cerevisiae deletion strains, locus YJL187C, strain SWE1 (second series), active compounds read low",1.02
same,normalized growth,"S. cerevisiae deletion strains, locus YJR043C, strain POL32, active compounds read low",1
same,normalized growth,"S. cerevisiae deletion strains, locus YJR075W, strain HOC1, active compounds read low",1
same,normalized growth,"S. cerevisiae deletion strains, locus YKL009W, strain mrt4, active compounds read low",0.981
same,normalized growth,"S. cerevisiae deletion strains, locus YKL068W, active compounds read low",1
same,normalized growth,"S. cerevisiae deletion strains, locus YKL085W, strain MDH1 (second series), active compounds read low",0.994
same,normalized growth,"S. cerevisiae deletion strains, locus YKL085W, strain MDH1, active compounds read low",0.994
same,normalized growth,"S. cerevisiae deletion strains, locus YKR001C, strain vps1, active compounds read low",1.01
same,normalized growth,"S. cerevisiae deletion strains, locus YLR039C, strain RIC1, active compounds read low",1.07
same,normalized growth,"S. cerevisiae deletion strains, locus YLR058C, strain SHM2, active compounds read low",1.01
same,normalized growth,"S. cerevisiae deletion strains, locus YLR102C, strain apc9, active compounds read low",1.04
same,normalized growth,"S. cerevisiae deletion strains, locus YLR262C, strain YPT6, active compounds read low",1.07
same,normalized growth,"S. cerevisiae deletion strains, locus YLR268W, strain sec22, active compounds read low",1.01
same,normalized growth,"S. cerevisiae deletion strains, locus YLR330W, strain CHS5, active compounds read low",0.997
same,normalized growth,"S. cerevisiae deletion strains, locus YLR342W, strain FKS1 (second series), active compounds read low",1.01
same,normalized growth,"S. cerevisiae deletion strains, locus YLR371W, strain rom2, active compounds read low",1.03
same,normalized growth,"S. cerevisiae deletion strains, locus YLR418C, strain cdc73, active compounds read low",0.998
same,normalized growth,"S. cerevisiae deletion strains, locus YML016C, strain PPZ1, active compounds read low",0.994
same,normalized growth,"S. cerevisiae deletion strains, locus YML032C, strain rad52, active compounds read low",0.996
same,normalized growth,"S. cerevisiae deletion strains, locus YML124C, strain tub3, active compounds read low",1.02
same,normalized growth,"S. cerevisiae deletion strains, locus YMR078C, strain ctf18, active compounds read low",1.02
same,normalized growth,"S. cerevisiae deletion strains, locus YMR223W, strain ubp8, active compounds read low",1.04
same,normalized growth,"S. cerevisiae deletion strains, locus YMR307W, strain GAS1, active compounds read low",0.907
same,normalized growth,"S. cerevisiae deletion strains, locus YNL067W, strain RPL9B, active compounds read low",1.03
same,normalized growth,"S. cerevisiae deletion strains, locus YNL233W, strain BNI4, active compounds read low",1.02
same,normalized growth,"S. cerevisiae deletion strains, locus YNL250W, strain rad50, active compounds read low",1.02
same,normalized growth,"S. cerevisiae deletion strains, locus YNL271C, strain bni1, active compounds read low",1.04
same,normalized growth,"S. cerevisiae deletion strains, locus YNL298W, strain CLA4, active compounds read low",0.963
same,normalized growth,"S. cerevisiae deletion strains, locus YNL307C, strain MCK1, active compounds read low",0.994
same,normalized growth,"S. cerevisiae deletion strains, locus YNR052C, strain pop2, active compounds read low",1.01
same,normalized growth,"S. cerevisiae deletion strains, locus YOL006C, strain TOP1, active compounds read low",1.04
same,normalized growth,"S. cerevisiae deletion strains, locus YOL012C, strain htz1",0.814
same,normalized growth,"S. cerevisiae deletion strains, locus YOL147C, strain pex11, active compounds read low",1.02
same,normalized growth,"S. cerevisiae deletion strains, locus YOR061W, strain CKA2, active compounds read low",1
same,normalized growth,"S. cerevisiae deletion strains, locus YOR069W, strain VPS5, active compounds read low",0.999
same,normalized growth,"S. cerevisiae deletion strains, locus YOR136W, strain idh2, active compounds read low",0.993
same,normalized growth,"S. cerevisiae deletion strains, locus YOR144C, strain elg1, active compounds read low",1.04
same,normalized growth,"S. cerevisiae deletion strains, locus YOR184W, strain ser1, active compounds read low",1.07
same,normalized growth,"S. cerevisiae deletion strains, locus YOR316C, strain cot1, active compounds read low",1.02
same,normalized growth,"S. cerevisiae deletion strains, locus YPL055C, strain LGE1, active compounds read low",1.02
same,normalized growth,"S. cerevisiae deletion strains, locus YPR119W, strain clb2, active compounds read low",1.01
same,normalized growth,"S. cerevisiae deletion strains, locus YPR141C, strain kar3, active compounds read low",1.08
same,normalized growth,"S. cerevisiae deletion strains, locus YPR163C, strain tif3, active compounds read low",0.996
same,normalized growth,"S. cerevisiae deletion strains, locus YPR167C, strain met16, active compounds read low",1.02
same,normalized growth,"S. cerevisiae deletion strains, strain wtn01, active compounds read low",1.02
same,normalized growth,"S. cerevisiae strains, strain wild type, active compounds read low",1.01
COc1ccc(-c2cc(=O)c3c(O)cc(OC)cc3o2)cc1,normalized growth,[1],0.924
same,normalized growth,"S. cerevisiae deletion strains, locus YHR079C, strain IRE1, active compounds read low",0.925
same,normalized growth,[2],0.931
same,normalized growth,"S. cerevisiae deletion strains, locus YJR066W, strain TOR1, active compounds read low",0.874
same,normalized growth,"S. cerevisiae deletion strains, locus YLR113W, strain HOG1, active compounds read low",0.905
same,normalized growth,"S. cerevisiae deletion strains, locus YNL183C, strain NPR1, active compounds read low",0.887
same,normalized growth,"S. cerevisiae deletion strains, locus YOR231W, strain MKK1, active compounds read low",0.919
same,normalized growth,"S. cerevisiae deletion strains, locus YPL256C, strain CLN2, active compounds read low",0.94
